Screening data as filed in PubChem BioAssay.
A selection: hits, their analogues and other compounds. The true share with any hit is near 10%.
VP16 counter – VP16 counterscreen qHTS for inhibitors of ROR gamma transcriptional activity; Drosophila S2 Gal4-VP16 UAS-luciferase, luminescence, 20 h; Potency, µM (doses to about 53.6 µM), for the others: at the top dose activity, negative = inhibition, hits mostly inhibitors; 310,000 tested, 3.5% active;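 note: Gal4-VP16 expression switched on by copper sulfate through the metallothionein promoter; % is set by controls: 0 for no effect and ±100 for the full control effect; nearly all actives have a fitted effect of over 50% in size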
SW480 rerep – A quantitative high throughput screen for small molecules that induce DNA re-replication in SW480 colon adenocarcinoma cells. 340,000 tested, 1.8% active. SW480 DNA re-replication, Hoechst DNA content imaging, 48 h. Potency, µM (series often up to 46.1 µM), for the others: at the top dose re-replication activation, hits mostly activators; note: % of control where 0% means no effect; nearly all actives have a fitted effect of over 55% in size
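SW480 cells exposed to compounds for 48 hr at 37 C, 5% CO2, then Hoechst-stained 40 min. Nuclear DNA content imaged by fluorescence scanning (405 nm excitation, 500-530 nm emission); re-replication scored as increased high-intensity nuclei.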
MCF10A rereplic – A quantitative high throughput screen for small molecules that induce DNA re-replication in MCF 10a normal breast cells; MCF 10A DNA re-replication, Hoechst nuclear intensity, 48 h; Potency, µM (highest dose often 46.1 µM), for the others: at the top dose activity, positive = re-replication, actives largely listed as activators; 350,000 tested, 2.9% active; note: % of control where 0% means no effect; nearly all actives have a fitted effect of over 50% in size
ELG1 DNA repair – qHTS screen for small molecules that inhibit ELG1-dependent DNA repair in human embryonic kidney (HEK293T) cells expressing luciferase-tagged ELG1 | HEK293T ELG1-luciferase reporter, luminescence, 16 h; DNA damage induced by 5-fluorouridine | Potency, µM (titrated, usually from 46.1 µM), without a hit: at the highest dose activity change, negative = inhibition, actives largely listed as inhibitors | 330,000 tested, 2.3% active; note: % is set by controls: 0 for no effect and ±100 for the full control effect; nearly all actives have a fitted effect of over 55% in size
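Overnight (16 hr) co-exposure of 2,000 cells/well to 5-fluorouridine and compound at 37 °C preceded detection. Luciferase was quantified via ONE-Glo luminescence; loss of signal denotes inhibition.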
RORgamma inh – qHTS for inhibitors of ROR gamma transcriptional activity. Nuclear receptor ROR-gamma (Mus musculus), P51450. Drosophila S2 Gal4-RORgamma UAS-luciferase reporter, 20 h. Potency, µM (series often up to 53.6 µM), without a hit: top-dose activity change, negative = inhibition, hits mostly inhibitors. 310,000 tested, 5.4% active; note: % is set by controls: 0 for no effect and ±100 for the full control effect; nearly all actives have a fitted effect of over 60% in size
Target sequence (P51450 whole entry, looked up, the tested form may be a part): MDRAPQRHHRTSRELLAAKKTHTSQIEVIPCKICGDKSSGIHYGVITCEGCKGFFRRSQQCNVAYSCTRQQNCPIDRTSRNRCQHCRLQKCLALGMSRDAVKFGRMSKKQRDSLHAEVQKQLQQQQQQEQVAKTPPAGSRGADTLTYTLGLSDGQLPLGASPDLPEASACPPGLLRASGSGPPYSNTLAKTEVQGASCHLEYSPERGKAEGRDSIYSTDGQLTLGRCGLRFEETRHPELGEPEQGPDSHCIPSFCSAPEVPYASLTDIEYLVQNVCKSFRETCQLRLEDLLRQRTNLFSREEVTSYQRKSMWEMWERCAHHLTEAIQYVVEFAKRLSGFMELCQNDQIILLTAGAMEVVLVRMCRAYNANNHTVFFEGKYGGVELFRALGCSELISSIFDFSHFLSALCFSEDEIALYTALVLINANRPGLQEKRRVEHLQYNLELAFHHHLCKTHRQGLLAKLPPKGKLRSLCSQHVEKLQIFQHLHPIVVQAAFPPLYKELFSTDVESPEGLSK
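Luciferase reporter read in Schneider cells carrying Gal4-RORγ (mouse) and UAS-Photinus luciferase; cells given compound 1 h before 700 uM copper sulfate induction, then incubated 20 h at ambient temperature.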
Numbers without * were called inactive; ? = inconclusive; nt = no result shown; [ ] = remark or other dose. Calls come from the whole dose curve; as a rule, active = well fitted curve in the direction sought with a large enough effect; inconclusive = small, poorly fitted or top-dose-only effect, or another doubt; inactive = no such curve, though single readings can be large; an effect the other way counts as inactive or inconclusive. Potency is the fitted concentration of half-maximal effect.

SMILES | VP16 counter | SW480 rerep | MCF10A rereplic | ELG1 DNA repair | RORgamma inh
Cc1ccc(NC(=O)C2C3CC4OC(=O)C2C4C3)cc1Cl (stereo not given) | 6% | 1% | 3.7µM* | 17% | 1%
CC1CC(C)CN(C(=O)COC(=O)c2c[nH]c3ccccc23)C1 (stereo not given) | nt | -12% | 29% | ? | nt
ClCC1NCC(c2ccccc2Cl)c2c1[nH]c1ccccc21 (stereo not given) | -4% | -9% | 3.7µM* | -9% | -8%
COc1ccc(-c2nc3ccccc3c(=O)n2CCOc2ccccc2C)cc1 | 0% | 1% | -2% | -1% | 14%
CCOC(=O)c1c(C)oc2c1c(C=NCC1CCCO1)c(O)c1ccccc12 (stereo not given) | 1% | -4% | ? | -3% | 2%
CSc1nc2nc3c(cc2c(=O)n1-c1ccccc1C)CCCC3 | 5µM* | -9% | 2% | ? | -15%
CC(=O)c1c(C)[nH]c(C(=O)Nc2cccc(S(=O)(=O)N(C)C)c2)c1C | ? | 3% | 5% | ? | 10%
Fc1ccc(NC(=S)NCc2cccs2)cc1 | 28µM* | ? | -55% | 2% | 11µM*
O=C1CCCC2=C1C1O[C@](CCCCN3C(=O)c4ccccc4C3=O)(Cc3ccccc31)O2 | -4%[10 µM] | nt | nt | nt | 2%[10 µM]
Cc1ccc(NC(=S)NNc2ncc(C(F)(F)F)cc2Cl)cc1 | 11µM* | 10% | 22% | ? | 13µM*
Cc1c(Cl)c([N+](=O)[O-])nn1CC(=O)NCc1cccs1 | 4% | -14% | -3% | ? | 2%
O=C(/C=C\c1ccccc1)Oc1cccc2cccnc12 | 3.2µM* | ? | ? | ? | 1.4µM*
CCc1nc(SCC(=O)Nc2ccccc2C)n[nH]1 | 8% | ? | -2% | 11% | 12%
CCOc1cccc(C(=O)Nc2ccc(N(CC)CC)cc2)c1 | 2% | 18µM* | 18µM* | -7% | 17%
COc1ccc(C(=O)N/N=C/c2ccc(OC)c(CN3CCCc4ccccc43)c2)cc1 | ? | -1% | 15% | ? | ?
CN(C)CCNC(=O)/C(=C/c1ccc(-c2ccc(Cl)cc2Cl)o1)NC(=O)c1ccccc1 | ? | ? | 7.3µM* | 6% | ?
Cc1cc(C)nc(SCC(=O)NN)n1 | -9% | -1% | -2% | -12% | 8.9µM*
COc1ccc(OC)c(NC(=O)c2nnn(Cc3ccc(Br)cc3F)c2N)c1 | -20% | 0% | 0% | 21µM* | -17%
CC(=O)N(C)c1ccc(N=C2C(=O)Nc3ccccc32)cc1 | -4% | 5% | -1% | -2% | -3%
CCN(Cc1ccccc1)S(=O)(=O)c1ccc(C(=O)Nc2nnc(C)o2)cc1 | 0.56µM* | ? | 1% | -12% | 0.56µM*
Cc1ccc(NC(C)C(=O)N/N=C/c2ccc([N+](=O)[O-])s2)cc1 (stereo not given) | ? | ? | 18% | ? | ?
c1ccc(C[n+]2csc3ccccc32)cc1 | ? | ? | 23µM* | 22% | ?
CCOc1ccc(/C=C(\C#N)C(=O)Nc2ccccn2)cc1 | 1% | -5% | 8% | 20% | 2%
CCOC(=O)c1cnc2c(-c3ccccc3)c(C)nn2c1N | 12% | -1% | 3% | ? | -9%
COc1cccc(C(=O)Nc2cc(S(=O)(=O)N3CCOCC3)ccc2N2CCOCC2)c1 | nt | -19% | -3% | nt | nt
SMILES | VP16 counter | SW480 rerep | MCF10A rereplic | ELG1 DNA repair | RORgamma inh
CC(=O)COC(=O)CCc1nc2ccccc2[nH]c1=O | -5% | -4% | 2% | 5% | 2%
OCCNc1nc(N2CCN(c3ccccc3)CC2)nc2ccccc12 | nt | 1% | 7.3µM* | -1% | nt
COc1cc(/C=N/Nc2ncc(C(F)(F)F)cc2Cl)cc(OC)c1OC | 20µM* | 7.3µM* | ? | ? | ?
COc1ccc(N(C)S(=O)(=O)c2cccc(C(=O)OCC(=O)c3c(N)n(C)c(=O)n(C)c3=O)c2)cc1 | nt | 2% | 4% | 18µM* | nt
Clc1ccc(-c2cc3ccccc3[nH]2)cc1 | -5% | 11% | 17% | ? | 1%
Cc1ccccc1C1C(C#N)=C2NC(=O)c3c(sc4c3CCCCC4)N2C2=C1C(=O)CC(C)(C)C2 (stereo not given) | 3% | nt | nt | 12% | -33%
CCCn1c(NCc2ccccc2NS(=O)(=O)c2ccc(C)cc2)nc2ccccc21 | -9% | ? | 10µM* | ? | -10%
COc1cc2c3nc4n(c(=O)c3n(CC(=O)NCC3CCCO3)c2cc1OC)CCS4 (stereo not given) | 5% | 5% | 0% | -2% | 8%
CCc1nnc(NC(=O)c2ccc(S(=O)(=O)N(C)Cc3ccccc3)cc2)o1 | ? | 2.6µM* | -1% | -4% | 0.13µM*
CCc1ccc(OCc2ccccc2C(=O)Nc2ccc3nc(C)cc(N)c3c2)cc1 | ? | nt | nt | nt | 11µM*
CCN(CC)CCN1C(=O)C(=O)/C(=C(/O)c2ccc(OC(C)C)cc2)C1c1cccs1 (stereo not given) | 9% | -11% | -17% | ? | 26%
O=C1CSC(=S)N1/N=C/c1cc(Br)ccc1O | ? | nt | nt | -2% | 11µM*
O=C(CSCC(=O)NN=Cc1ccccc1O)NN=Cc1ccccc1O | nt | ? | 15µM* | nt | nt
Cc1ccccc1NC(=O)Cc1nc(-c2c[nH]c(C(=O)N3CCCC3)c2)cs1 | nt | -21% | 29% | 16µM* | nt
CCN(CC(=O)NCc1ccc(F)cc1)c1ccc(S(C)(=O)=O)cc1[N+](=O)[O-] | -7% | -1% | 8% | 14% | 2%
CN1CCN(S(=O)(=O)c2ccc(Sc3nnnn3-c3ccccc3)c([N+](=O)[O-])c2)CC1 | ? | 16µM* | 6.5µM* | -25% | 7.1µM*
Cc1ccc2nc(-c3ccc(NC(=O)CSCC(=O)O)cc3)sc2c1 | -26% | 5% | 15% | ? | 11µM*
CCCCOc1ncnc2c1[nH]c1ccc(C)cc12 | 10µM* | -1% | -2% | ? | -24%
CN(C)c1ccc(/C=C(/C#N)C(=O)NCc2ccccc2)o1 | ? | 2% | -1% | ? | ?
O=[N+]([O-])C(/C=C(/Cl)[N+](=O)[O-])=C(N1CCCCC1)N1CCCCC1 | ? | 15µM* | 6% | 15% | -39%
CC1CCCCN1c1ccc(N)cc1C(N)=O (stereo not given) | -7% | 13% | -11% | -24% | -25%
